{
  "source": "the supplement of paper PMC6555819",
  "data": [
    {"tested_on": "VDR:RXRa (NR concentration 270 nM, RXRa partner concentration 90 nM)", "assay": "PBM binding z-score (relative to random genomic background probes); higher = stronger binding; sequences stand for … in GC…GCGATTGACAGCGTAGAATGAAGG", "protocol": "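Protein-binding microarray (Agilent 4x180K custom design, double-stranded 60-nt probes: 5' GC cap, 34-nt variable region, 24-nt constant primer region; full probe sequence given). Purified or IVT nuclear receptor:RXRα heterodimers (3:1 NR:RXRα, mostly 270:90 nM) or homodimers were incubated for 1 h in PBS with 2% milk and no ligand, then detected with Alexa488 antibodies. Fluorescence from o1-orientation probes (~5 replicates averaged) was converted to z-scores against 500 random hg19 background probes. Variable regions are seed direct-repeat (DR0–DR5) sites, all their single-nucleotide variants and half-site ablations.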", "values": [
      {"sequence": "ACTAGCAGGCCAAGTTTGGGTCACCCAAACAAAG", "PBM binding z-score": 1.13},
      {"sequence": "CCTGTTAGGTCATGGTCAGCTAATCTACAGTATG", "PBM binding z-score": 2.02},
      {"sequence": "TCCTATAGGTAAATGCTAGGTGAAAGTCCGATCT", "PBM binding z-score": 0.359},
      {"sequence": "TCTACTAGGTCAGTTGGTCAGCTAACGAGCTGCC", "PBM binding z-score": 0.701},
      {"sequence": "GATACAGGGGCAGCTAGAGGCCAGAGTATGGAAA", "PBM binding z-score": -0.219},
      {"sequence": "CATACTAGGTCACCGGAAGGTCAAAGTCCGCATG", "PBM binding z-score": 6.08},
      {"sequence": "TCTGCTAGGTGAGTTGGTCAGCTAACGAGCTGCC", "PBM binding z-score": -0.769},
      {"sequence": "GCATATAGGTAATACAAGCTGAAAGTCCGATTGT", "PBM binding z-score": -0.105},
      {"sequence": "ACTATTAGTTGAGACGAGGGCAAGCGATAGGTTG", "PBM binding z-score": 0.29},
      {"sequence": "ATATCTAGGTAACCAAGTTCAGTGAATGCCGAAC", "PBM binding z-score": 3.97},
      {"sequence": "AGACTGAGGTTATACGTAGATCAGGGAAGAAAGT", "PBM binding z-score": 1.42},
      {"sequence": "TGTAGTTGGTCAAAGGTCACACACTCGAAATGCG", "PBM binding z-score": 5.19},
      {"sequence": "ATCTCTAGGTAAAGATAGTTCAGTTAATGCAAAT", "PBM binding z-score": 1.21},
      {"sequence": "ACTATTAGTTGAGACGAGGGCAACCGTTAGGTTG", "PBM binding z-score": 0.546},
      {"sequence": "CCTACTAGGCCAAAAAGGTCATTGATGCCGATAA", "PBM binding z-score": 5.16},
      {"sequence": "TCTTGTAGATCAATAGAGGTCAAGAAAGTGCGCT", "PBM binding z-score": 4.77},
      {"sequence": "CGAATTAGGTCATCCAGGACAGTGAATACATTGA", "PBM binding z-score": 5.04},
      {"sequence": "TGAATGAGGTTAAAGATCAGAGAACGTGGCGTCG", "PBM binding z-score": 1.8},
      {"sequence": "TTACCAAGGTGAGCTGAGGTCATTGATCCAACTC", "PBM binding z-score": 5.79},
      {"sequence": "TGAATGAGGTTATAAGATCAGGGGACGTTGCAAA", "PBM binding z-score": 1.16},
      {"sequence": "TGTCATAGTTCAAAGGTAACGTAAGTATCCACAC", "PBM binding z-score": 2.96},
      {"sequence": "CCTAGTTGGTCAGGAGCTCACACACCGGATATGA", "PBM binding z-score": 0.0372},
      {"sequence": "GCTATTAGTTGAAAGGGCCACCGAATGATTCTCG", "PBM binding z-score": -0.0971},
      {"sequence": "ATATGTAGGTTAAGGGTCATTTAGGTTGGTTCGC", "PBM binding z-score": 5.38},
      {"sequence": "ATACCAAGGTGATCGTGAGGTCGTGGATACTAAC", "PBM binding z-score": 2.84},
      {"sequence": "CGAACTTGGTCATCCAGGACAGTGAATACATTGA", "PBM binding z-score": 1.59},
      {"sequence": "TTACCAATGTGAAAGGTCGTTGATGCACGCCTTG", "PBM binding z-score": 2.08},
      {"sequence": "TCATATAGGTAAATCCTAGGTGAAAGTCCGATCT", "PBM binding z-score": 0.7},
      {"sequence": "CGTCCAAGGTCAAAGGTCAGTGGAGAGATGACGG", "PBM binding z-score": 6.82},
      {"sequence": "GGAACAAGGGCATTCGAGTTGATAGCATGGCGAT", "PBM binding z-score": 3.12},
      {"sequence": "ATCTCTAGGTAACTAAGTTCAGTGAATGCCGAAC", "PBM binding z-score": 4.26},
      {"sequence": "GCAGACAGTTGAAACGCAGGTAACTCAGGGTGGC", "PBM binding z-score": -0.517},
      {"sequence": "CGGACGAGGGCATGAGTTGATAGCAAATGCCGAT", "PBM binding z-score": 1.21},
      {"sequence": "TAGAGTAGGTTAGGGGCATTCAGAATGGCGTCGA", "PBM binding z-score": 1.06},
      {"sequence": "ACAGACAGGTGAGTGAAGGTAAATCAGCTGGACG", "PBM binding z-score": -0.406},
      {"sequence": "ACTATAAGTTGACTTAGGGCAACCGATACGACGC", "PBM binding z-score": 0.769},
      {"sequence": "GCGACTGGGGCAAAGCAGGTTTCCATAAGGTTGG", "PBM binding z-score": -0.475},
      {"sequence": "GCATATAGATAATACAAGGTGAAAGTCCGATTGT", "PBM binding z-score": 0.152},
      {"sequence": "TGAATGAGGTTAAAGATCAGGGAGCGTGGCGTCG", "PBM binding z-score": 1.74},
      {"sequence": "TAGCCTAGGTCAGATCGGGTCAGTATACGCTATA", "PBM binding z-score": 3.75}
    ]}
  ]
}
